# Where a name gives a salt, the structure may show the parent alone.
# Tested on: thyroid hormone receptor (endogenous TRα and TRβ)
# Parameters: species or system GH3-TRE-Luc (rat pituitary); GH3-TRE-Luc luciferase reporter, antagonist mode against 1 nM T3, loss of signal, qHTS
# Conditions: antagonist mode, 1 nM T3, no GH3 cytotoxicity hit, read-out: Average AC50 (uM) GH3-TRE-Antag
row,SMILES,AC50
1,"Clc1nc(Cl)nc(Cl)n1 [2,4,6-Trichloro-s-triazine]",> 90 µM
2,CN(C)c1ccc(N=Nc2ccccc2)cc1 [4-(Dimethylamino)azobenzene],80.1 µM
3,CCC(N)Cc1c[nH]c2ccccc12 (stereo not shown) [Etryptamine acetate],43.6 µM
4,"Brc1ccc(Oc2cc(Br)c(Br)cc2Br)c(Br)c1 [2,2',4,4',5-Pentabromodiphenyl ether]",39.4 µM
5,CNC(=O)Oc1cccc(N=CN(C)C)c1 [Formetanate hydrochloride],70.8 µM
6,CCCCCCCCCCCCBr [1-Bromododecane],93.3 µM
7,CN1C[C@H](C(=O)N[C@]2(C)O[C@@]3(O)[C@@H]4CCCN4C(=O)[C@H](Cc4ccccc4)N3C2=O)C=C2c3cccc4[nH]cc(c34)C[C@H]21 [Ergotamine D-tartrate],36.2 µM
8,O=C1C(=O)c2cccc3cccc1c23 [Acenaphthenequinone],76.1 µM
9,COC(=O)c1c(C(F)F)nc(C(F)(F)F)c(C2=NCCS2)c1CC(C)C [Thiazopyr],> 90 µM
10,ClC1(Cl)C2(Cl)C3(Cl)C4(Cl)C(Cl)(Cl)C5(Cl)C3(Cl)C1(Cl)C5(Cl)C24Cl (stereo not shown) [Mirex],> 90 µM
11,"OCC(c1ccc(Cl)cc1)c1ccc(Cl)cc1 [2,2-Bis(4-chlorophenyl)ethanol]",46.2 µM
12,C[C@]12CCC(=O)C[C@@H]1CC[C@@H]1[C@@H]2CC[C@]2(C)[C@@H](O)CC[C@@H]12 [5alpha-Dihydrotestosterone],27.8 µM
13,Nc1ccccc1C(=O)Oc1ccc2ccccc2c1 [Naphthalen-2-yl 2-aminobenzoate],82.4 µM
14,CN(C)c1ccc(C(c2ccccc2)c2ccc(N(C)C)cc2)cc1 [Leucomalachite green],20.8 µM
15,CCOP(=S)(OCC)SCSP(=S)(OCC)OCC [Ethion],71.9 µM
16,O=C(O)C(F)(F)C(F)(F)C(F)(F)C(F)(F)C(F)(F)C(F)(F)C(F)(F)F [Ammonium perfluorooctanoate],77.1 µM
17,CNC(=O)O/N=C(\SC)C(=O)N(C)C [Oxamyl],> 90 µM
18,Nc1ccc(-c2ccccc2)cc1 [4-Biphenylamine hydrochloride],76.8 µM
19,O=P(Oc1ccccc1)(Oc1ccccc1)Oc1ccccc1 [Triphenyl phosphate],> 90 µM
20,CCCCC(CC)COP(=O)(Oc1ccccc1)Oc1ccccc1 (stereo not shown) [2-Ethylhexyl diphenyl phosphate],48.3 µM
21,CCCCSP(=O)(SCCCC)SCCCC [Tribufos],50.4 µM
22,CCOP(=S)(OCC)Oc1ccc(Cl)cc1Cl [Dichlofenthion],71.5 µM
23,CCOP(=S)(OCC)Oc1cc(C)nc(C(C)C)n1 [Diazinon],46.4 µM
24,CC(C)NC(C)Cc1ccc(I)cc1 (stereo not shown) [Iofetamine hydrochloride],22.3 µM
25,CCc1cc2c(s1)-n1c(C)nnc1CN=C2c1ccccc1Cl [Etizolam],> 50 µM
26,CC(C)(N)Cc1ccc(Cl)cc1 [Chlorphentermine hydrochloride],39.2 µM
27,CC(=O)[C@H]1CC[C@H]2[C@@H]3CC[C@@H]4C[C@H](O)CC[C@]4(C)[C@H]3CC[C@]12C [Eltanolone],13.6 µM
28,C[C@]12CCC(=O)C=C1CC[C@@H]1[C@@H]2CC[C@@]2(C)[C@H]1CC[C@]2(C)O [17-Methyltestosterone],46 µM

# Same assay, conditions: read-out: Average AC50 (uM) GH3-TRE-Antag; 24 h; antagonist
row,SMILES,AC50
1,Cc1cc2c3c(c1)C(c1ccccc1)=N[C@@H](NC(=O)c1ccncc1)C(=O)N3CC2 [CI-1018],27.4 µM
2,C[C@]12CC[C@H]3[C@@H](CCC4=CC(=O)CC[C@@H]43)[C@@H]1CC[C@@H]2OC(=O)CCc1ccccc1 [Nandrolone phenpropionate],19.5 µM
3,"COc1cc(C[C@H](C)N)c(OC)cc1C [(S)-(+)-2,5-Dimethoxy-4-methylamphetamine hydrochloride]",49.7 µM
4,C[C@]12CC[C@H]3[C@@H](CCC4=CC(=O)CC[C@@H]43)[C@@H]1CC[C@@H]2O [Nandrolone],32.5 µM
5,CN(C)CCc1c[nH]c2cccc(O)c12 [Psilocin],91 µM
6,O=C1CN=C(c2ccccc2)c2cc(Cl)ccc2N1CC1CC1 [Prazepam],> 50 µM
7,O=c1oc2ccccc2c(O)c1C(CC(O)c1ccc(-c2ccc(Br)cc2)cc1)c1ccccc1 (stereo not shown) [Bromadiolone],44.3 µM
8,O=C1CN=C(c2ccccc2)c2cc(Cl)ccc2N1 [Desmethyldiazepam],22.9 µM
9,CC[C@H]1C[C@H]2[C@@H]3CCC4=CC(=O)CC[C@@H]4[C@H]3CC[C@]2(C)[C@H]1O [Oxendolone],21.2 µM
